Experimental data from the supplement of paper PMC9262897, “Low-cost anti-mycobacterial drug discovery using engineered E. coli” (Nature Communications, 2022).
Counter-ions that a name gives are not always drawn. ± gives the standard deviation of the averaged measurements.

What was measured:
Assay in all cases: growth (OD600 after 10 h); higher = more growth (less inhibition)
[1] = tested on: E. coli TESEC Alr+ wild-type control; details: compound 0.1 mM; raw OD600 reference: median of DMSO wells 0.241, cell-free background 0.041
Protocol: (§1)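 TESEC Mtb Alr E. coli, or the Alr+ wild-type control, in 384-well plates with Prestwick library compounds at 0.1 mM and 1% DMSO, across arabinose induction levels of 1E3 to 1E7 nM. Growth is read as OD600 after 10 h at 37 °C in triplicate biological replicates.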

[2] = tested on: E. coli TESEC Mtb Alr; details: compound 0.1 mM
Protocol: as §1

[3] = tested on: E. coli TESEC Mtb Asd; details: compound 0.1 mM
Protocol: (§2)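 TESEC E. coli strains in which the native enzyme is deleted and replaced by arabinose-inducible Mtb Asd, DapB, CysH or TrpD, each grown in its selective medium. Strains were screened against the Prestwick library at 0.1 mM and 1% DMSO in 384-well format at low and high arabinose induction. Growth is read as OD600 after 10 h in triplicate.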

[4] = tested on: E. coli TESEC Mtb DapB; details: compound 0.1 mM
Protocol: as §2

[5] = tested on: E. coli TESEC Alr+ wild-type control; details: compound 0.1 mM; raw OD600 reference: median of DMSO wells 0.49, cell-free background 0.052
Protocol: (§3)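 TESEC Mtb Alr E. coli (ΔaraC ΔtolC ΔentC Δalr ΔdadX, arabinose-inducible Mtb Alr) or the Alr+ wild-type control strain, grown in defined M9-fructose medium without D-alanine in 96-well plates with Prestwick library compounds at 0.1 mM and 1% DMSO. Low Alr induction is 0.1 µM arabinose and high induction is 10 mM arabinose.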

[6] = tested on: E. coli TESEC Mtb Alr; details: compound 0.1 mM; remark: listed apart in the source
Protocol: as §3

[7] = arabinose 1000 nM, raw OD600 reference: median of DMSO wells 0.294, cell-free background 0.041
[8] = arabinose 10000 nM, raw OD600 reference: median of DMSO wells 0.264, cell-free background 0.041
[9] = arabinose 100000 nM, raw OD600 reference: median of DMSO wells 0.201, cell-free background 0.041
[10] = arabinose 1000000 nM, raw OD600 reference: median of DMSO wells 0.193, cell-free background 0.041
[11] = arabinose 10000000 nM, raw OD600 reference: median of DMSO wells 0.146, cell-free background 0.041
[12] = arabinose induction (level): High, raw OD600 reference: median of DMSO wells 0.331, cell-free background 0.041
[13] = arabinose induction (level): Low, raw OD600 reference: median of DMSO wells 0.417, cell-free background 0.041
[14] = arabinose induction (level): High, raw OD600 reference: median of DMSO wells […], cell-free background 0.041
[15] = arabinose induction (level): Low, raw OD600 reference: median of DMSO wells 0.227, cell-free background 0.041
[16] = arabinose 100 nM, raw OD600 reference: median of DMSO wells 0.413, cell-free background 0.052
[17] = arabinose 10000000 nM, raw OD600 reference: median of DMSO wells […], cell-free background 0.052

Compound | growth [1] | growth [2, 7] | growth [2, 8] | growth [2, 9] | growth [2, 10] | growth [2, 11] | growth [3, 12] | growth [3, 13] | growth [4, 14] | growth [4, 15] | growth [5] | growth [6, 16] | growth [6, 17]
C#CCN[C@@H]1CCc2ccccc21 [Rasagiline] | 0.224 ± 0.0077 | 0.281 ± 0.012 | 0.263 ± 0.011 | 0.19 ± 0.011 | 0.194 ± 0.023 | 0.142 ± 0.0024 | 0.245 ± 0.065 | 0.342 ± 0.075 | 0.186 ± 0.0077 | 0.243 ± 0.025 | 0.547 ± 0.014 | 0.421 ± 0.011 | 0.322 ± 0.0094
CCOC(=O)C1=C[C@]2(CC)CCCN3CCc4c(n1c1ccccc41)[C@@H]32 [Vinpocetine] | 0.216 ± 0.0075 | 0.271 ± 0.015 | 0.25 ± 0.0089 | 0.184 ± 0.015 | 0.145 ± 0.005 | 0.143 ± 0.0046 | 0.232 ± 0.0031 | 0.379 ± 0.069 | 0.164 ± 0.0032 | 0.191 ± 0.0094 | 0.557 ± 0.044 | 0.4094 ± 0.0032 | 0.337 ± 0.016
O=C(c1ccc(OCCN2CCCCC2)cc1)c1c(-c2ccc(O)cc2)sc2cc(O)ccc12 [Raloxifene hydrochloride] | 0.0456 ± 0.0048 | 0.0454 ± 0.0038 | 0.0428 ± 0.0024 | 0.048 ± 0.0037 | 0.0438 ± 0.002 | 0.0448 ± 0.003 | 0.062 ± 0.0013 | 0.0566 ± 0.0034 | 0.0658 ± 0.014 | 0.0509 ± 0.0031 | 0.04917 ± 0.00038 | 0.41 ± 0.007 | 0.0554 ± 0.0018
CCC(C)(C)C(=O)O[C@H]1C[C@@H](C)C=C2C=C[C@H](C)[C@H](CC[C@@H]3C[C@@H](O)CC(=O)O3)[C@H]21 [Simvastatin] | 0.198 ± 0.017 | 0.201 ± 0.015 | 0.161 ± 0.0024 | 0.113 ± 0.0033 | 0.053 ± 0.0021 | 0.0742 ± 0.004 | 0.0906 ± 0.015 | 0.197 ± 0.023 | 0.161 ± 0.021 | 0.175 ± 0.0069 | 0.311 ± 0.016 | 0.392 ± 0.014 | 0.0705 ± 0.023
OCCN1CCN(CCCN2c3ccccc3Sc3ccc(Cl)cc32)CC1 [Perphenazine] | 0.0416 ± 0.00046 | 0.0411 ± 0.00082 | 0.0422 ± 0.00061 | 0.0431 ± 0.0021 | 0.04167 ± 0.00035 | 0.0462 ± 0.00053 | 0.0588 ± 0.0034 | 0.0626 ± 0.0018 | 0.0511 ± 0.001 | 0.0954 ± 0.078 | 0.0523 ± 0.0019 | 0.285 ± 0.2 | 0.0538 ± 0.00074
CN(CCOc1ccc(NS(C)(=O)=O)cc1)CCc1ccc(NS(C)(=O)=O)cc1 [Dofetilide] | 0.209 ± 0.0043 | 0.28 ± 0.0052 | 0.253 ± 0.008 | 0.171 ± 0.016 | 0.173 ± 0.0041 | 0.133 ± 0.0023 | 0.213 ± 0.019 | 0.336 ± 0.076 | 0.229 ± 0.041 | 0.241 ± 0.032 | 0.589 ± 0.053 | 0.427 ± 0.0089 | 0.318 ± 0.0084
O=C1c2cccc3c2[C@H](CCC3)CN1[C@@H]1CN2CCC1CC2 [Palonosetron hydrochloride] | 0.212 ± 0.017 | 0.281 ± 0.0041 | 0.263 ± 0.013 | 0.177 ± 0.01 | 0.165 ± 0.0085 | 0.151 ± 0.0037 | 0.267 ± 0.049 | 0.279 ± 0.045 | 0.198 ± 0.0067 | 0.235 ± 0.02 | 0.601 ± 0.042 | 0.417 ± 0.011 | 0.307 ± 0.022
CC(C)(Oc1ccc(Cl)cc1)C(=O)O [Clofibric acid] | 0.253 ± 0.0056 | 0.313 ± 0.011 | 0.256 ± 0.01 | 0.201 ± 0.015 | 0.171 ± 0.0038 | 0.154 ± 0.0039 | 0.443 ± 0.024 | 0.442 ± 0.025 | 0.199 ± 0.016 | 0.251 ± 0.037 | 0.547 ± 0.1 | 0.404 ± 0.011 | 0.305 ± 0.011
C=C[C@H]1CN2CC[C@H]1C[C@@H]2[C@@H](O)c1ccnc2ccc(OC)cc12 [Quinidine hydrochloride monohydrate] | 0.22 ± 0.004 | 0.28 ± 0.019 | 0.265 ± 0.01 | 0.181 ± 0.0089 | 0.138 ± 0.0072 | 0.144 ± 0.0058 | 0.239 ± 0.04 | 0.412 ± 0.012 | 0.198 ± 0.0064 | 0.229 ± 0.034 | 0.483 ± 0.07 | 0.4326 ± 0.004 | 0.356 ± 0.0089
CN(C)CCN(Cc1cccs1)c1ccccn1 [Methapyrilene hydrochloride] | 0.216 ± 0.0071 | 0.281 ± 0.012 | 0.252 ± 0.007 | 0.224 ± 0.024 | 0.165 ± 0.0065 | 0.143 ± 0.0051 | 0.257 ± 0.024 | 0.41 ± 0.059 | 0.175 ± 0.0071 | 0.193 ± 0.0062 | 0.644 ± 0.021 | 0.402 ± 0.011 | 0.332 ± 0.011
CNc1ncnc2c1ncn2[C@@H]1O[C@H](CO)[C@@H](O)[C@H]1O [N6-methyladenosine] | 0.283 ± 0.008 | 0.334 ± 0.023 | 0.263 ± 0.0068 | 0.261 ± 0.012 | 0.189 ± 0.003 | 0.15 ± 0.0032 | 0.343 ± 0.044 | 0.416 ± 0.023 | 0.21 ± 0.0029 | 0.209 ± 0.0066 | 0.539 ± 0.094 | 0.28 ± 0.065 | 0.364 ± 0.0048
CCN(CC)CCCC(C)Nc1c2ccc(Cl)cc2nc2ccc(OC)cc12 (stereo not drawn) [Quinacrine dihydrochloride hydrate] | 0.0702 ± 0.00072 | 0.0775 ± 0.016 | 0.0444 ± 0.00085 | 0.104 ± 0.0031 | 0.04497 ± 0.00023 | 0.1 ± 0.0037 | 0.0701 ± 0.0057 | 0.0679 ± 0.006 | 0.156 ± 0.022 | 0.0986 ± 0.073 | 0.125 ± 0.049 | 0.421 ± 0.0083 | 0.222 ± 0.025
COc1ccc(Cl)cc1C(=O)NCCc1ccc(S(=O)(=O)NC(=O)NC2CCCCC2)cc1 [Glibenclamide] | 0.122 ± 0.0053 | 0.166 ± 0.035 | 0.146 ± 0.004 | 0.144 ± 0.0077 | 0.0688 ± 0.0014 | 0.125 ± 0.0025 | 0.154 ± 0.02 | 0.218 ± 0.015 | 0.158 ± 0.013 | 0.173 ± 0.014 | 0.355 ± 0.032 | 0.349 ± 0.12 | 0.0906 ± 0.0069
C=CCN1CCCC1CNC(=O)c1cc2nn[nH]c2cc1OC (stereo not drawn) [Alizapride HCl] | 0.234 ± 0.0057 | 0.277 ± 0.0082 | 0.271 ± 0.01 | 0.218 ± 0.025 | 0.191 ± 0.0082 | 0.143 ± 0.0052 | 0.299 ± 0.032 | 0.373 ± 0.05 | 0.217 ± 0.022 | 0.201 ± 0.017 | 0.536 ± 0.045 | 0.406 ± 0.011 | 0.336 ± 0.011
CCCC(C(=O)OCCN(CC)CC)(c1ccccc1)c1ccccc1 [Proadifen hydrochloride] | 0.0491 ± 0.0002 | 0.04737 ± 0.00042 | 0.04077 ± 0.00038 | 0.0496 ± 0.0007 | 0.04163 ± 0.00032 | 0.04523 ± 0.00015 | 0.0541 ± 0.001 | 0.0665 ± 0.012 | 0.126 ± 0.0053 | 0.129 ± 0.0055 | 0.0545 ± 0.001 | 0.319 ± 0.17 | 0.0643 ± 0.01
C=CC1=C(C(=O)O)N2C(=O)[C@@H](NC(=O)/C(=N\OCC(=O)O)c3csc(N)n3)[C@H]2SC1 [Cefixime] | 0.0395 ± 0.00093 | 0.0377 ± 0.0006 | 0.0408 ± 0.00017 | 0.03693 ± 0.00032 | 0.0407 ± 0.00045 | 0.04003 ± 0.00021 | 0.0679 ± 0.013 | 0.048 ± 0.004 | 0.0696 ± 0.022 | 0.0479 ± 0.0042 | 0.0448 ± 0.00017 | 0.0456 ± 0.00035 | 0.054 ± 0.001
